PubChem BioAssay (NCATS)
Records with an inconclusive call do not appear. A structure can be active in one record and inactive in another. Activity calls are given as the source filed them. Unless noted, the call rests on the fitted dose curve; in most records, active means well fitted curve in the direction sought with a large enough effect; inconclusive means small, poorly fitted or top-dose-only effect, or another doubt; inactive means no such curve, though single readings can be large; an effect the other way counts as inactive or inconclusive.

How the values were obtained:
[1] = target: Thioredoxin reductase 1, cytoplasmic (Rattus norvegicus) (UniProt O89049); test: qHTS Assay for Substrates of Mammalian Selenoprotein Thioredoxin Reductase 1 (TrxR1) (AID 488772);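 further: NADPH fluorescence in the first read after selenite addition and not the 8 min delta; series mostly up to about 57 µM; 0% is about no effect; a drop in NADPH fluorescence below the no-compound background marks a TrxR1 substrate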
Sequence of Thioredoxin reductase 1, cytoplasmic (Rattus norvegicus) (O89049 whole entry, looked up): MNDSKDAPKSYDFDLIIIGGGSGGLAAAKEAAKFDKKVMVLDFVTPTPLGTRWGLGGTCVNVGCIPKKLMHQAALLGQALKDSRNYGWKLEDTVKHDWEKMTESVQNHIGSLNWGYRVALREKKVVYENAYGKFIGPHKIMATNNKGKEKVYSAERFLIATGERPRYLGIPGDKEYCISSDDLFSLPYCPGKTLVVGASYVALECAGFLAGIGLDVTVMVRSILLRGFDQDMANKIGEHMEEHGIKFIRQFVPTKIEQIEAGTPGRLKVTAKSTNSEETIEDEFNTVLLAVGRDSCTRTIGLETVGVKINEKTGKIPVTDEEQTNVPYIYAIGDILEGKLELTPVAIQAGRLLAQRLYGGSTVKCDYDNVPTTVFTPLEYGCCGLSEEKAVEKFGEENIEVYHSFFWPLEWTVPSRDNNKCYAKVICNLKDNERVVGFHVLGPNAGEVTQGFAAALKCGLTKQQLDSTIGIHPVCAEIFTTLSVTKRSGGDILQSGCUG
How it was run: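 Quantitative HTS in Tris-HCl buffer at pH 7.5 with EDTA and Tween-20, using rat TrxR1, 400 uM NADPH and 400 uM selenite (final). A fall in initial NADPH fluorescence relative to background marked substrate behaviour.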

[2] = target: Thioredoxin reductase 1, cytoplasmic (Rattus norvegicus) (UniProt O89049); test: qHTS Assay for Inhibitors of Mammalian Selenoprotein Thioredoxin Reductase 1 (TrxR1) (AID 488773); conditions: Potency: inhibition;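 further: drop in NADPH fluorescence over an 8 min run after selenite addition; series mostly up to about 57 µM; on the % scale 0 is the no-effect control and ±100 the full control effect; nearly all actives have a fitted effect of over 40% in size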
How it was run: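 Steps: enzyme (90 nM) plus NADPH (400 uM final), 5 min at ~22 deg C; compound added, 15 min; selenite (400 uM final) added; fluorescence followed for 8 min. Concentration-response curves derived from the normalized delta values.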

[3] = target: Flap endonuclease 1 (Homo sapiens) (UniProt P39748); test: qHTS Validation Assay for the Inhibitors of Human Flap endonuclease 1 (FEN1) (AID 488816); further: on the % scale 0 is the no-effect control and ±100 the full control effect
Sequence of Flap endonuclease 1 (Homo sapiens) (P39748 whole entry, looked up): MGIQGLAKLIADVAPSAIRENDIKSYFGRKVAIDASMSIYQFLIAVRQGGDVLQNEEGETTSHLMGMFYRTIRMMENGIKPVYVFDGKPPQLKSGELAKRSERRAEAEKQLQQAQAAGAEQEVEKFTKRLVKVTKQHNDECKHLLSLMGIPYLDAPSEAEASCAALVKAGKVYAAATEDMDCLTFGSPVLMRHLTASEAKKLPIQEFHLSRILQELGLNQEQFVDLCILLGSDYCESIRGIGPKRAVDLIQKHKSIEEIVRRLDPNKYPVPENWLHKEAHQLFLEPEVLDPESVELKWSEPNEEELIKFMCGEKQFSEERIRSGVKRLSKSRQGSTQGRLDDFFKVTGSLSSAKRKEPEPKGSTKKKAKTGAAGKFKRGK
How it was run: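 Human FEN1 (10 nM) preincubated 15 min at room temperature with compounds, then flap DNA substrate added at 50 nM final. Fluorescence read at 0 and 15 min; concentration-response fitted with four-parameter Hill equation.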

[4] = target: M-phase phosphoprotein 8 (Homo sapiens) (UniProt Q99549); test: qHTS Validation Assay for Inhibitors for MPP8 Chromodomain Interactions with Methylated Histone Tails (AID 488949); further: nearly all actives have a fitted effect of over 55% in size; further: potency means the concentration at half of the fitted maximal effect
Sequence of M-phase phosphoprotein 8 (Homo sapiens) (Q99549 whole entry, looked up): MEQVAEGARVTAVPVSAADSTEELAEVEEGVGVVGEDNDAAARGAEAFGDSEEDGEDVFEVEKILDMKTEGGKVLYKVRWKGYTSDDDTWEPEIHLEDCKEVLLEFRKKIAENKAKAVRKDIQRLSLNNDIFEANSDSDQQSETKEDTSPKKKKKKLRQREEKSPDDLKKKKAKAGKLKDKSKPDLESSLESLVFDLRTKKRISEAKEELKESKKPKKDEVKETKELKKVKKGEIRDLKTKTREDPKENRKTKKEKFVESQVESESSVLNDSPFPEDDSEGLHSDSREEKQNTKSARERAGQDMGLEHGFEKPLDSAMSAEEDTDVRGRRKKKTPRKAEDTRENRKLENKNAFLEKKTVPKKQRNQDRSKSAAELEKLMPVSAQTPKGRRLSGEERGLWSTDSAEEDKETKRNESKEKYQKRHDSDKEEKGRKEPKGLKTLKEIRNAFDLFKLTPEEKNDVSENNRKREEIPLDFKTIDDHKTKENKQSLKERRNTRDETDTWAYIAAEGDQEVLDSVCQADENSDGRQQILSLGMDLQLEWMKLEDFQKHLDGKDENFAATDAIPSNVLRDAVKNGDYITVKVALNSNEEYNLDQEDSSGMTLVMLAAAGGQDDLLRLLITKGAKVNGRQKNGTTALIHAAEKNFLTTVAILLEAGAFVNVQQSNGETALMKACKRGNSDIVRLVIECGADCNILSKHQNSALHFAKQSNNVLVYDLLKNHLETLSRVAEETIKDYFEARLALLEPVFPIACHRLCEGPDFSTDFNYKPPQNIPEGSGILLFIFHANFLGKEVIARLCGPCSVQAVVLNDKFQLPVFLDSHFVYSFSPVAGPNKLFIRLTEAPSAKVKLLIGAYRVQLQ
How it was run: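 Disruption of the preformed MPP8–trimethyl-H3K9 peptide complex (both 50 nM, 30 min, RT) is measured after 30 min compound exposure, using AlphaScreen proximity beads; aurintricarboxylic acid titration serves as plate control.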

[5] = target: Chromobox protein homolog 1 (Homo sapiens) (UniProt P83916); test: qHTS Validation Assay for Inhibitors of HP1-beta Chromodomain Interactions with Methylated Histone Tails (AID 488953); further: nearly all actives have a fitted effect of over 50% in size; further: potency means the concentration at half of the fitted maximal effect
Sequence of Chromobox protein homolog 1 (Homo sapiens) (P83916 whole entry, looked up): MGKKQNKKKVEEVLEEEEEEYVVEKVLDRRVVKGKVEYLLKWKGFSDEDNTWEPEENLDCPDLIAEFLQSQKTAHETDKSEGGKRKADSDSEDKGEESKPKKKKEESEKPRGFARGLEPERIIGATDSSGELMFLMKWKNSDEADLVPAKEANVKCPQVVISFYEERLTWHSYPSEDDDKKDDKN
How it was run: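 Measured as loss of AlphaScreen luminescence from streptavidin donor and nickel acceptor beads (10 ug/mL final) bridging HP1-beta and biotin-H3(1-18)K9me3, each 50 nM. Compounds met the preassembled complex for 30 min at RT.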

[6] = target: Transient receptor potential cation channel subfamily V member 1 (Homo sapiens) (UniProt Q8NER1); test: HTS Assay for Compounds that Act as Enhancers of the Vanilloid Receptor 1 (AID 488979); further: 0% is about no effect
Sequence of Transient receptor potential cation channel subfamily V member 1 (Homo sapiens) (Q8NER1 whole entry, looked up): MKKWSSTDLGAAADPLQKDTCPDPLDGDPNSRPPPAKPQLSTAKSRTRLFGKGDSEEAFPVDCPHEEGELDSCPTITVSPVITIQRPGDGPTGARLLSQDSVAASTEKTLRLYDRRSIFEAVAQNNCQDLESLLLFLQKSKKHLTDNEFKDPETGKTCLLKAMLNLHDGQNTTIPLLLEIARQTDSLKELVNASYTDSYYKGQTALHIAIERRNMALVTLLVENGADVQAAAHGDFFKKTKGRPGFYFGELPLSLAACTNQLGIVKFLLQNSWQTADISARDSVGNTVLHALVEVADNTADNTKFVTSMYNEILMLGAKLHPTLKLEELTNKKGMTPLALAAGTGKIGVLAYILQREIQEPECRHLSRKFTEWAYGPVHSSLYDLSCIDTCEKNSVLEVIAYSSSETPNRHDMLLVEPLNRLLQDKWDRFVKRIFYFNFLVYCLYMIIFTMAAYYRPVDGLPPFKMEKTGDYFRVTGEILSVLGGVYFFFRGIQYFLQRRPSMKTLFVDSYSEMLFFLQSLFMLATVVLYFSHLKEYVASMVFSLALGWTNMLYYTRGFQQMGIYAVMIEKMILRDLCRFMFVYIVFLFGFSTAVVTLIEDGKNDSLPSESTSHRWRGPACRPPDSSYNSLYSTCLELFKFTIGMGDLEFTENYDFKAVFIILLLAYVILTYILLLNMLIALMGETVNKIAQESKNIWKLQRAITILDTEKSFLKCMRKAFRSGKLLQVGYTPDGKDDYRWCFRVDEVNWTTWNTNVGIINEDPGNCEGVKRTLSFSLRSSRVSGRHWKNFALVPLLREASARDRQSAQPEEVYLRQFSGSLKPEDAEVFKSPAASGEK
How it was run: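 TRPV1 cells loaded with Fluo-8 calcium dye; compound added and Ca2+ signal (ex 480/em 520 nm) followed 3 min, then capsaicin at EC20 added and read 2 more min to detect enhancement.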

[7] = target: D(1A) dopamine receptor (Homo sapiens) (UniProt P21728); test: HTS Assay for Allosteric Agonists of the Human D1 Dopamine Receptor: Primary Screen for Agonists (AID 488981); further: potency means the concentration at half of the fitted maximal effect; on activation: 0% is about no effect
Sequence of D(1A) dopamine receptor (Homo sapiens) (P21728 whole entry, looked up): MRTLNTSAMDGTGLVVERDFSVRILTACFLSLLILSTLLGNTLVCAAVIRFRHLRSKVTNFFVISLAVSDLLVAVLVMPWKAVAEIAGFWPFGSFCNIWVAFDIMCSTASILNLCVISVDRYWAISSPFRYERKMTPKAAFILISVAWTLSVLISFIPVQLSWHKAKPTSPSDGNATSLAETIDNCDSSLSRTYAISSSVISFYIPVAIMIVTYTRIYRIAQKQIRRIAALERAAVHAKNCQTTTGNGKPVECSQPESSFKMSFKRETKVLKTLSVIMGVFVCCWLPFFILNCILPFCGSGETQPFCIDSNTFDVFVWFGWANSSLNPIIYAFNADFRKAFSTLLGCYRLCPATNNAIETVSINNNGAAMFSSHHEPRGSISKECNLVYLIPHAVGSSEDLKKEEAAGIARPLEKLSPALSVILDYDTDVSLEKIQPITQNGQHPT
How it was run: (§1)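 Tetracycline-induced HEK293 Trex D1 cells with forced coupling to calcium, loaded with no-wash calcium dye; kinetic fluorescence read 180 s after compound addition for agonism, then a further 180 s after an EC20 dopamine challenge for potentiation.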

[8] = target: D(1A) dopamine receptor (Homo sapiens) (UniProt P21728); test: HTS Assay for Allosteric Agonists of the Human D1 Dopamine Receptor: Primary Screen for Potentiators (AID 488982); further: 0% is about no effect
How it was run: as §1

[9] = target: D(1A) dopamine receptor (Homo sapiens) (UniProt P21728); test: HTS Assay for Allosteric Agonists of the Human D1 Dopamine Receptor: Primary Screen for Antagonists (AID 488983);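 further: calcium flux response to an EC80 dopamine challenge measured with no-wash dye; nearly all actives have a fitted effect of over 65% in size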; further: potency means the concentration at half of the fitted maximal effect
How it was run: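 Screening of inducible HEK293 T-REx D1 cells: compound first, EC80 dopamine 180 s later, each phase read kinetically for calcium over 180 s.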

[10] = Validation screen for small molecules that induce genotoxicity in human embryonic kidney (HEK293T) cells expressing luciferase-tagged ELG1 (AID 493106); further: potency means the concentration at half of the fitted maximal effect
How it was run: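 Reporter-gene quantitative HTS in HEK293T cells carrying luciferase-tagged ELG1, whose level climbs under genotoxic stress. Compound exposure lasts 16 hr at 37 °C before luciferase detection.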

[11] = target: ATPase family AAA domain-containing protein 5 (Homo sapiens) (UniProt Q96QE3); test: Validation screen for small molecules that inhibit ELG1-dependent DNA repair in human embryonic kidney (HEK293T) cells expressing luciferase-tagged ELG1 (AID 493107);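 further: cells co-treated with the DNA-damaging agent 5-fluorouridine alongside compound; series mostly up to about 46 µM; on the % scale 0 is the no-effect control and ±100 the full control effect; inhibitors lower the ELG1-luciferase luminescence signal; nearly all actives have a fitted effect of over 70% in size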
How it was run: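 Quantitative HTS in HEK293T cells carrying luciferase-tagged ELG1, stimulated with 5-fluorouridine alongside compound for 16 hr. Loss of luciferase signal marks inhibition of ELG1 response.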

[12] = target: Thyrotropin-releasing hormone receptor (Homo sapiens) (UniProt P34981); test: qHTS for Small Molecule Agonists and Allosteric Enhancers of Human TRH Receptor: Validation Screen for Agonists (AID 493127;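 active means calcium activation more than 3 SD above the typical response in the agonist read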;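 further: intracellular calcium rise by fluo-8 fluorescence before TRH EC20 addition; 0% is about no effect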); conditions: TRH receptor agonist cell assay; at 2 µM; stronger effect = higher value
Sequence of Thyrotropin-releasing hormone receptor (Homo sapiens) (P34981 whole entry, looked up): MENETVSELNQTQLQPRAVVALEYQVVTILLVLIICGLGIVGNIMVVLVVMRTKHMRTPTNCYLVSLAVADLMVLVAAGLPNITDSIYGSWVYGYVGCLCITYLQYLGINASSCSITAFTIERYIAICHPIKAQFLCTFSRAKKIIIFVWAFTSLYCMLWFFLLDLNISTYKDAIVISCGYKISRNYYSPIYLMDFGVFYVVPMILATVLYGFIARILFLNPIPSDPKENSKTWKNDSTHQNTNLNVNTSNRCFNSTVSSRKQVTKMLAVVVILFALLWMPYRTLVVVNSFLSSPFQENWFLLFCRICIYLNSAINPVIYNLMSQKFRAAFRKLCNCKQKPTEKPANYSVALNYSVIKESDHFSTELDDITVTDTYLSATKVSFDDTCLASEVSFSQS
How it was run: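 Gq-coupled calcium mobilization in TRHR cells after compound addition, monitored kinetically with fluo-8 dye on an FDSS reader.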

[13] = Nrf2 qHTS screen for inhibitors: Validation (AID 493153; active means well fitted inhibition curve with a large enough effect in the main read-out, with a control signal flat, not every such curve was filed as active); conditions: Potency: luciferase luminescence; viability change: measured here: cytotoxicity max response
How it was run: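 Dose-response validation uses reporter A549 cells with firefly luciferase under an antioxidant response element. Compounds stay on cells 18-24 h at 37°C, and luminescence indicates Nrf2-driven transcription.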

[14] = qHTS for Inhibitors of Cell Surface uPA Generation: Validation Assay (AID 493164);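 further: RAW 264.7 macrophage cells exposed to compound for 18 h; 0% is about no effect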
How it was run: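 RAW 264.7, 4000 cells/well, o/n plating; cpd 7-pt 1:5 dilution 2.45 nM–38.3 uM final; 18 h, 37 C/5% CO2; ATP-Lite, 5 s luminescence exposure.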

[15] = Validation screen for small molecules that induce DNA re-replication in SW480 colon adenocarcinoma cells (AID 504364); further: 0% is about no effect
How it was run: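 Cells are treated 48 hr with test compound, stained 40 min with Hoechst at 37 C, and scanned for nuclear fluorescence; compounds inducing re-replication increase nuclei with elevated intensity.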

[16] = target: Peptidyl-prolyl cis-trans isomerase NIMA-interacting 1 (Homo sapiens) (UniProt Q13526); test: qHTS Validation Assay to Find Inhibitors of Pin1 (AID 504536; active means well fitted inhibition curve with a large enough effect in the polarisation, with a control signal flat, not every such curve was filed as active; the % refers to the polarisation;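 further: 0% = full Pin1 enzyme wells and -100% = no-enzyme wells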)
Sequence of Peptidyl-prolyl cis-trans isomerase NIMA-interacting 1 (Homo sapiens) (Q13526 whole entry, looked up): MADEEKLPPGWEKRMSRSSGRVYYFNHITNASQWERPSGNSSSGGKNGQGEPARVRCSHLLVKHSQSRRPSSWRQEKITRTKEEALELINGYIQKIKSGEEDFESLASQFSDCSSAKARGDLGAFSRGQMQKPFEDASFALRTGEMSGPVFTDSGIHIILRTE
How it was run: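 Fluorescence polarization competition: compounds (titration) displace HiFluor-488-labeled Pin1-1b peptide from Pin1 (0.3 uM final) in pH 7.5 HEPES buffer with DTT, 10 min at room temperature; %Activity normalized to no-enzyme wells, curves fitted.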

[17] = target: Thyrotropin receptor (Homo sapiens) (UniProt P16473); test: qHTS Assay for Antagonists of the Thyroid Stimulating Hormone Receptor (AID 488980); further: series mostly up to about 58 µM; 0% is about no effect
How it was run: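 Cells expressing human TSHR (HEK293) are dispensed in HBSS/HEPES containing 70 uM RO 20-1724, compound is added, then TSH at EC80 (4 nM final). Antibody in lysis buffer follows, 30 minutes at room temperature before HTRF detection.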

[18] = target: ATP-dependent 6-phosphofructokinase (Trypanosoma brucei brucei) (UniProt O15648); test: qHTS Assay to Find Inhibitors of T. brucei phosphofructokinase: hit validation (AID 492961); further: series mostly up to about 51 µM; on the % scale 0 is the no-effect control and ±100 the full control effect
Sequence of ATP-dependent 6-phosphofructokinase (Trypanosoma brucei brucei) (O15648 whole entry, looked up): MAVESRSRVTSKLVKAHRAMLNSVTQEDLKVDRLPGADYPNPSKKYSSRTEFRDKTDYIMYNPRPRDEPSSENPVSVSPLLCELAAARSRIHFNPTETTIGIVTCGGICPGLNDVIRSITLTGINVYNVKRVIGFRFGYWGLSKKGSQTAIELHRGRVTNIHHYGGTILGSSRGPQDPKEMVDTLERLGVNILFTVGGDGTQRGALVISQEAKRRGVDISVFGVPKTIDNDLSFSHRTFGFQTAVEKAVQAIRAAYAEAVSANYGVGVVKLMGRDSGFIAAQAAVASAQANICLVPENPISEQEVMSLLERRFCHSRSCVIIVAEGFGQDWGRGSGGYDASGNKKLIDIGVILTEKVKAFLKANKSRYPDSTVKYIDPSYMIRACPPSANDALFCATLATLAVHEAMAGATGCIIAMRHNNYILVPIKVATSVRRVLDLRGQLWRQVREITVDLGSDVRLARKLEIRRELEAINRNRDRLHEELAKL
How it was run: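 Luminescence from ADP-Glo reports ADP generated as T. brucei PFK (1.25 nM) phosphorylates 0.5 mM fructose-6-phosphate using 0.1 mM ATP. Reactions ran 45 min at room temperature, pH 8.0.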

[19] = target: Galactokinase (Homo sapiens) (UniProt P51570); test: qHTS Validation Assay for Inhibitors of Human Galactokinase (GALK) (AID 493189); further: 0% is about no effect
Sequence of Galactokinase (Homo sapiens) (P51570 whole entry, looked up): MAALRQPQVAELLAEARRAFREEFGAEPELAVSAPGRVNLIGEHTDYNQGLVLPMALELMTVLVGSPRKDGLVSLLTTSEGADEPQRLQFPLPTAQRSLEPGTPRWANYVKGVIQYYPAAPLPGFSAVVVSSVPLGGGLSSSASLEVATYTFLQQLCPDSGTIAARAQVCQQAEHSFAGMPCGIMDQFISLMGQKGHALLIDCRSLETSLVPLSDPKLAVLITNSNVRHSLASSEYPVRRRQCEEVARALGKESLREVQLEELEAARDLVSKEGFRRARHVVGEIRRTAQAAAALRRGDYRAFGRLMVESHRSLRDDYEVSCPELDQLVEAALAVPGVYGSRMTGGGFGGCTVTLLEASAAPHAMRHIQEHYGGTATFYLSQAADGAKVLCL
How it was run: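 Compounds were pin-transferred into ATP buffer, then GALK-galactose mix was added (final 5 nM enzyme, 100 uM galactose, 35 uM ATP). After 1 h at room temperature, remaining ATP was measured luminescently.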

[20] = target: Methanococcus maripaludis chaperonin (MmCpn) (UniProt Q6LX38); test: High-Throughput Screening for Modulators of Cytosolic Chaperonin Activity: MmCpn Primary Screen (AID 488978);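 further: 50 nM MmCpn enzyme hydrolysing 30 µM ATP at 37 °C; 0% is about no effect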
How it was run: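 Measures ATPase turnover of the M. maripaludis chaperonin (50 nM final) against 30 uM ATP over 10 min at 37C, with compound added 5 min beforehand at room temperature. ADP is quantified by HTRF immunodetection.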

CCN(CC)CCCC(C)Nc1ccnc2cc(Cl)ccc12 (stereo unspecified)
-17.9%: viability change [13]
inactive: outcome [1] | Potency [2] | Potency [3] | Potency [4] | Potency [5] | outcome [6] | Potency [7] | Potency [8] | Potency [9] | Potency [10] | Potency [11] | activation [12] 0.875% | Potency [13] | outcome [14] | outcome [15] | outcome [16]

NNCCc1ccccc1
inactive: outcome [1] | Potency [2] | Potency [3] | Potency [4] | Potency [5] | outcome [6] | outcome [17] | Potency [7] | Potency [8] | Potency [9] | outcome [18] | activation [12] 1.5% | Potency [13] | outcome [14] | outcome [19] | outcome [15] | outcome [16]
2.04%: viability change [13]

Cc1[nH]c(=O)c(C#N)cc1-c1ccc2nccn2c1
inactive: outcome [1] | Potency [2] | Potency [3] | Potency [4] | Potency [5] | outcome [6] | outcome [17] | Potency [7] | Potency [9] | outcome [18] | Potency [10] | activation [12] 0.25% | Potency [13] | outcome [14] | outcome [19] | outcome [15] | outcome [16]
7.27%: viability change [13]

O=c1n(CCCN2CCN(c3cccc(Cl)c3)CC2)nc2ccccn12
inactive: outcome [1] | Potency [2] | Potency [3] | Potency [4] | Potency [5] | outcome [6] | outcome [17] | Potency [7] | Potency [8] | outcome [18] | Potency [10] | Potency [11] | Potency [13] | outcome [14] | outcome [19] | outcome [15] | outcome [16]
active: Potency [9] 11.2 µM
-3.91%: viability change [13]

CC(C[N+](C)(C)C)OC(N)=O (stereo unspecified)
inactive: outcome [1] | Potency [2] | Potency [3] | Potency [4] | Potency [5] | outcome [6] | Potency [7] | Potency [8] | Potency [9] | outcome [18] | Potency [10] | Potency [11] | activation [12] 0.562% | Potency [13] | outcome [14] | outcome [19] | outcome [15] | outcome [16]
-0.659%: viability change [13]

Clc1cccc(Cl)c1NC1=NCCN1
inactive: outcome [1] | Potency [2] | Potency [3] | Potency [4] | Potency [5] | outcome [6] | outcome [17] | Potency [7] | Potency [8] | Potency [9] | Potency [10] | Potency [11] | Potency [13] | outcome [14] | outcome [19] | outcome [15] | outcome [16]
0.846%: viability change [13]

CCC(C)N(C)C(=O)c1cc2ccccc2c(-c2ccccc2Cl)n1 (stereo unspecified)
-9.44%: viability change [13]
inactive: outcome [1] | Potency [2] | Potency [3] | Potency [4] | Potency [5] | outcome [6] | outcome [17] | Potency [7] | Potency [8] | Potency [9] | Potency [10] | Potency [11] | activation [12] -6.5% | Potency [13] | outcome [14] | outcome [19] | outcome [15] | outcome [16]

CCn1cc(C(=O)O)c(=O)c2cc(F)c(N3CCNC(C)C3)c(F)c21 (stereo unspecified)
-3.76%: viability change [13]
inactive: outcome [1] | Potency [2] | Potency [3] | Potency [4] | Potency [5] | outcome [6] | outcome [17] | Potency [7] | Potency [8] | Potency [9] | Potency [10] | Potency [11] | Potency [13] | outcome [14] | outcome [19] | outcome [15]

NS(=O)(=O)c1cc2c(cc1Cl)NC=NS2(=O)=O
-3.76%: viability change [13]
inactive: outcome [1] | Potency [2] | Potency [3] | Potency [4] | Potency [5] | outcome [6] | outcome [17] | Potency [7] | Potency [8] | Potency [9] | Potency [10] | Potency [11] | activation [12] 1.12% | Potency [13] | outcome [14] | outcome [19] | outcome [15] | outcome [16]

CC(C)(Sc1ccc(CCN(CCCCC2CCCCC2)C(=O)NC2CCCCC2)cc1)C(=O)O
active: Potency [5] 56.2 µM | Potency [7] 11.2 µM
inactive: outcome [1] | Potency [2] | Potency [3] | outcome [20] | outcome [6] | outcome [17] | Potency [8] | Potency [10] | Potency [11] | activation [12] 1.5% | outcome [14] | outcome [19] | outcome [15]
56.2 µM (active) and inactive: Potency [4]

Cc1oncc1C(=O)Nc1ccc(C(F)(F)F)cc1
0.653%: viability change [13]
active: Potency [10] 2.06 µM
inactive: outcome [1] | Potency [2] | Potency [3] | Potency [4] | Potency [5] | outcome [6] | outcome [17] | Potency [7] | Potency [8] | Potency [9] | outcome [18] | Potency [13] | outcome [14] | outcome [19] | outcome [15] | outcome [16]

CC(C)C[C@H](NC(=O)[C@@H](O)[C@H](N)Cc1ccccc1)C(=O)O
inactive: outcome [1] | Potency [2] | Potency [3] | Potency [4] | Potency [5] | outcome [20] | outcome [6] | outcome [17] | Potency [7] | Potency [8] | Potency [9] | outcome [18] | Potency [10] | Potency [11] | activation [12] 0.938% | outcome [19] | outcome [15] | outcome [16]
